Bioassay records deposited in PubChem by National Center for Advancing Translational Sciences (NCATS).
Sampled rows, rich in hits. Any-hit rate of the full collection: about 8%.
SW480 rerep = A quantitative high throughput screen for small molecules that induce DNA re-replication in SW480 colon adenocarcinoma cells | SW480 DNA re-replication, Hoechst DNA content imaging, 48 h | AID 624297, 2012 | Potency, µM (series often up to 46.1 µM), inactives show top-dose re-replication activation, hits mostly activators | 340,000 compounds, 1.8% hits; further: % of control where 0% means no effect; nearly all actives have a fitted effect of over 55% in size
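250 cells/well; 23 nL cpd via pin tool; 48 hr, 37 C, 5% CO2; Hoechst 40 min; imager read of total nuclear intensity, ex 405/em 500-530 nm.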
HT1080 IDH1KD tx = qHTS for induction of synthetic lethality in tumor cells producing 2HG: qHTS for the HT-1080-IDH1KD cell line | Potency, µM (top dose mostly 46.1 µM), for inactives: top-dose activity, negative = toxicity, usual class: cytotoxic | 360,000 compounds, 2% hits | AID 686971, 2013 | HT-1080 IDH1 knockdown viability, ATP luminescence, 48 h;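 further: 0% = DMSO wells and -100% = cell-free medium wells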
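% activity derives from luminescence (CellTiter-Glo), normalised to DMSO and no-cell wells. HT-1080-IDH1KD cells, 750/well, had 48 h compound exposure at 37 °C.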
HT1080NT lethal = qHTS for induction of synthetic lethality in tumor cells producing 2HG: qHTS for the HT-1080-NT fibrosarcoma cell line | HT-1080-NT fibrosarcoma viability, CellTiter-Glo ATP luminescence, 48 h | Potency, µM (top dose mostly 46.1 µM), for inactives: at the top dose activity, negative = less viability, usual class: cytotoxic | 360,000 compounds, 1.6% hits;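 further: NT is the 2HG producing partner of a matched IDH1 knockdown line; 0% = DMSO-treated cells and -100% = media-only wells without cells; nearly all actives have a fitted effect of over 55% in size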
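Read-out is CellTiter-Glo luminescence after 10 minutes at room temperature, following 48 hours' compound treatment of HT-1080-NT cells (750 cells/well, RPMI, 5% FBS, 37 degrees C).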
KB-V1 MDR tox = qHTS assay for MDR1-selective chemotherapeutics: Primary screen using the drug-selected MDR subline cells KB-V1; KB-V1 MDR cells viability, CellTiter-Glo, 72 h; 400,000 compounds, 3.4% hits; Potency, µM (series often up to 46.1 µM), most hits filed as cytotoxic; further: on the % scale 0 is the no-effect control and ±100 the full control effect; nearly all actives have a fitted effect of over 60% in size
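Compound-treated KB-V1 multidrug-resistant cells, 72 h, 37 degrees C; viability by CellTiter-Glo. Fitted qHTS curves give the values.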
MCF10A rereplic = A quantitative high throughput screen for small molecules that induce DNA re-replication in MCF 10a normal breast cells; MCF 10A DNA re-replication, Hoechst nuclear intensity, 48 h; Potency, µM (doses to about 46.1 µM), without a hit: top-dose activity, positive = re-replication, usual class: activators; 350,000 compounds, 2.9% hits; further: % of control where 0% means no effect; nearly all actives have a fitted effect of over 50% in size
KB-3-1 tox = qHTS assay for MDR1-selective chemotherapeutics: Primary screen using the parental adenocarcinoma cell KB-3-1; KB-3-1 viability, CellTiter-Glo ATP luminescence, 72 h; Potency, µM (highest dose often 46.1 µM), usual class: cytotoxic; 400,000 compounds, 1.4% hits; further: on the % scale 0 is the no-effect control and ±100 the full control effect; nearly all actives have a fitted effect of over 60% in size
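Luminescent ATP read-out (CellTiter-Glo) measures survival of drug-naive KB-3-1 cells after 72 h compound exposure at 37 °C. Titration series was screened from lowest to highest concentration, with DMSO vehicle plates as background controls.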
Starred values were filed as active, the others as inactive; i = inactive; ? = inconclusive; . = not tested or not shown; [ ] = dose if it differs, or a comment. The call rests on the fitted dose curve; in most records, active means well fitted curve in the direction sought with a large enough effect; inconclusive means small, poorly fitted or top-dose-only effect, or another doubt; inactive means no such curve, though single readings can be large; an effect the other way counts as inactive or inconclusive. Potency means the concentration at half of the fitted maximal effect.

SMILES | SW480 rerep | HT1080 IDH1KD tx | HT1080NT lethal | KB-V1 MDR tox | MCF10A rereplic | KB-3-1 tox
CCOC(=O)c1cc(C#N)c(SC)nc1C | -8%[9.22 µM] | 6% | 2% | i | 0% | i
NC(=S)N/N=C/c1cccc(Br)c1 | -4% | -3% | 0% | 8.2µM* | -7% | ?
O=C(NC1CCCCC1)N1CCN(C2CCCCC2)CC1 | 24% | -29% | -27% | i | -3% | i
CC(OC(=O)C1CCCCC1)c1nc2ccccc2[nH]1 (stereo not given) | -8% | 4% | -1% | 21µM* | -1% | i
CN(c1ccccc1C(=O)O)S(C)(=O)=O | -4% | 16% | 2% | i | 0% | i
Cc1ccc(Cn2c(SCc3ccc(C(=O)O)cc3)nc3cccnc32)cc1 | . | . | . | i | . | i
Cc1ccc(OCC(=O)Nc2ccc3c(c2)nc(CCN2CCN(c4ccccn4)CC2)n3C)cc1 | . | 21µM* | 21µM* | i | . | i
C/C(=N\NC(=O)c1ccc(Cl)c(S(=O)(=O)Nc2ccccc2Cl)c1)c1ccncc1 | 1% | 0% | 2% | 23µM* | 1% | i
CC(C)(C)NC(=O)Cn1c(=O)c(=O)n(Cc2ccccc2)c2ccc(Cl)cc21 | -13% | 14% | 6% | 21µM* | 6% | i
COc1ccc(Nc2ncc(C(=O)Nc3cc(Cl)c(OC)cc3OC)c3ccccc23)cc1 | . | . | . | i | . | i
O=C(c1ccccc1F)N1CCCC(c2ccccc2)C1 (stereo not given) | 1% | 11% | 15% | 23µM* | 6% | i
Cc1cccc(N(Cc2ccccc2)C(=O)CSC(C)C(=O)Nc2cc(C)on2)c1 (stereo not given) | 13% | -26% | 1% | 15µM* | ? | ?
COc1ccc(-c2cc(-c3ccccc3O)[nH]n2)cc1OC | -22% | ? | ? | i | ? | i
Cn1nc(C(=O)OCC(=O)NC2CCS(=O)(=O)C2)c2ccccc2c1=O (stereo not given) | -2% | 6% | 10% | i | -1% | i
Cc1cccc(OCC(=O)NNc2c3ccccc3nc3ccccc23)c1 | -4% | ? | -3% | 13µM* | 0% | i
CCN1CCN(Cc2ccc(NC(=O)c3cc(NC(=O)c4nccnc4N)cc(OC)c3)cc2C(F)(F)F)CC1 | -3%[9.22 µM] | -5% | -21% | i | ? | i
COc1ccc2sc(N(CCCN(C)C)C(=O)c3ccc(S(=O)(=O)N(C)Cc4ccccc4)cc3)nc2c1 | 14% | -3% | -9% | ? | 6% | ?
CS(=O)(=O)c1nsc2nc(=O)c(/C=C3\C=Nc4ccccc43)c(N)n12 | 0% | 4% | 11% | i | 3% | i
COc1ccc(-c2cc3ccc(O)cc3oc2=O)cc1 | 18µM* | -22% | -8% | i | 18µM* | i
CCc1nc2ccccc2[nH]1 | -4% | 12% | 4% | i | -8% | i
CC(C)C1C(=O)N(Cc2cn(Cc3ccco3)nn2)CCS(=O)(=O)N1Cc1ccc(-c2ccc(Cl)c(Cl)c2)cc1 (stereo not given) | . | ? | ? | 13µM* | . | i
CCc1cc(=O)oc2c(C)c(O[C@@H]3O[C@H](CO)[C@@H](O)[C@H](O)[C@H]3O)ccc12 | ? | 0% | -6% | ? | -2% | i
Cc1cc(C)c(NC(=O)CSc2nc3ccccc3c3nc(-c4ccccc4)nn23)c(C)c1 | . | . | . | i | . | i
COc1cc2c(NC3CCN(C(C)C)CC3)nc(N3CCCN(C)CC3)nc2cc1OCCOCCN1CCCC1 | . | . | . | i | . | 12µM*
COc1ccc(CNC(=O)CN2C(=O)CSc3ccc(S(=O)(=O)N(C)C)cc32)cc1 | . | . | . | i | . | i
SMILES | SW480 rerep | HT1080 IDH1KD tx | HT1080NT lethal | KB-V1 MDR tox | MCF10A rereplic | KB-3-1 tox
Cc1ccccc1-n1c(C)n[nH]c1=S | 15µM* | ? | 13µM* | i | 9.2µM* | i
CCCOc1ccc(F)cc1-c1cc(C(=O)Nc2ccc(OC)c(OC)c2)[nH]n1 | . | ? | ? | 21µM* | . | ?
CS(=O)(=O)c1ccc2nc(NC(=O)Nc3cccc(Cl)c3)sc2c1 | 27% | 11µM* | ? | ? | ? | i
COc1cc(/C=N/Nc2nc(C)nc3c2cnn3-c2ccccc2)ccc1O | 15µM* | ? | ? | 8.2µM* | ? | ?
CCn1c(SCC#N)nc2ccccc2c1=O | ? | -6% | -1% | i | -3% | i
CC(C)c1ccc(NC(=O)Nc2nc(C(N)COCc3ccccc3)cs2)cc1 (stereo not given) | . | ? | 21µM* | ? | . | ?
O=C(Nc1nnc(-c2ccc(Cl)cc2)o1)C1=COCCO1 | -6% | -1% | 0% | 8.2µM* | 28% | i
O=C(N/N=C/c1ccc(O)cc1)c1cc(-c2ccccc2)nc2ccccc12 | 23% | -27% | -25% | i | ? | ?
CN(C)S(=O)(=O)N1CCN(CC(O)COc2ccc(-c3ccccc3)cc2)CC1 (stereo not given) | 6% | -7% | -13% | i | 23µM* | i
O=C(Nc1nc(NC(=O)c2ccco2)n(-c2ccccc2)n1)c1ccccc1 | -4% | 2.5µM* | 10µM* | 4.1µM* | ? | 16µM*
S=C(SSC(=S)N1CCOCC1)N1CCOCC1 | . | 0.73µM* | 1.2µM* | i | . | i
CCCNS(=O)(=O)c1ccc(CCC(=O)Nc2cc(Cl)ccc2Oc2ccccc2)cc1 | 5% | -19% | -10% | 8.2µM* | 8.2µM* | i
CCN(Cc1ccccc1)c1ccc(/C=N/NC(=O)c2cccc(S(=O)(=O)N3CCOCC3)c2)cc1 | 15% | 21µM* | ? | ? | ? | ?
O=C(N/N=C/c1cccc([N+](=O)[O-])c1)C1CC1c1ccccc1 (stereo not given) | 1% | -16% | -8% | i | -2% | i
Cc1cc(C)c(S(=O)(=O)Nc2ccccc2C(=O)OCC(=O)NCc2ccccc2)c(C)c1 | -6% | -5% | 0% | ? | 0% | i
CCN(CC)CCNC(=O)c1cc2c(-c3ccc(Cl)cc3)nn(C)c2s1 | ? | 18µM* | 18µM* | ? | 32% | ?
O=C(NNc1ccccc1F)c1ccccc1 | 18% | 9.2µM* | ? | ? | ? | i
